In PubChem BioAssay (Tox21):
Inconclusive results are not listed. Where a call stands in place of a potency, no number is given. Activity calls are given as the source filed them. Calls come from the whole dose curve; as a rule, active = well fitted activation curve with a large enough effect in the signal ratio in the repeat runs (not every such curve was filed as active); inconclusive = weak or mixed curves, or effect the other way; inactive = no such curve, though single readings can be large or run the other way; the % refers to the signal ratio.

assay: qHTS assay for small molecule agonists of the antioxidant response element (ARE) signaling pathway (AID 743202); settings: HepG2 ARE-bla reporter, beta-lactamase FRET, 16 h; series mostly up to 73.3 µM
From the text: U.S. Tox21 Program National Center for Advancing Translational Sciences [NCATS] NIH Chemical Genomics Center [NCGC] U.S. Environmental Protection Agency [EPA] National Institutes of Environmental Health Sciences [NIEHS] National Toxicology Program [NTP] U.S. Food and Drug Administration [FDA] Tox21 Assay Overview: Oxidative stress has been implicated in the pathogenesis of a variety of diseases ranging from cancer to neurodegeneration. The antioxidant response element (ARE) signaling pathway plays an important role in the amelioration of oxidative stress. The CellSensor ARE-bla HepG2 cell line (Invitrogen) can be used for analyzing the Nrf2/antioxidant response signaling pathway. Nrf2 (NF-E2-related factor 2) and Nrf1 are transcription factors that bind to AREs and activate these genes. The CellSensor ARE-bla Hep G2 cell line contains a beta-lactamase reporter gene under control of the Antioxidant Response Element (ARE) stably integrated into HepG2 cells. The activation of the report gene under culture conditions can be detected by fluorescence intensity. This cell line has been used to screen the Tox21 10K compound library to identify agonists that induce oxidative stress.
Tox21 Assay Protocol Summary: The ARE-bla cells were dispensed at 2,000 cells/5 ul/well in 1536-well black wall/clear bottom plates using a Multidrop dispenser. After the assay plates were incubated at a 37 C/5% CO2 incubator for 5 hours, 23 nL of compounds dissolved in DMSO, positive controls or DMSO only was transferred to the assay plate by a pin tool. The plates were incubated at 37 C for 16 hours. After 1 uL of LiveBLAzer B/G FRET substrate was added using a Flying Reagent Dispenser, the plates were incubated at room temperature for 2 hours, and fluorescence intensity was measured by an Envision plate reader.
Potency is the fitted concentration of half-maximal effect.

Compound	Potency
CCN1CCN(c2cc3c(cc2F)c(=O)c(C(=O)O)cn3C2CC2)CC1	inactive
Cc1ccccc1C(=O)O	inactive
C#CC(C)(O)CC(C)C (stereo not given)	inactive
N#CC1(O)CCCCC1	inactive
C=C(C)C(=O)OCCC(C)OC(=O)C(=C)C (stereo not given)	inactive
Cc1ccc(N)cc1[N+](=O)[O-]	inactive
CCCCCCCCN(C)CCCCCCCC	inactive
COC(=O)[C@H]1[C@H]2C[C@@H]3c4[nH]c5cc(OC)ccc5c4CCN3C[C@H]2C[C@@H](OC(=O)COc2ccc(OC)cc2)[C@@H]1OC	inactive
OC1OC[C@@H](O)[C@H](O)[C@H]1O (stereo not given in full)	inactive
CCn1cc(C(=O)O)c(=O)c2cc(F)c(N3CCN(C)CC3)cc21	inactive
COC(C(=O)O)c1ccccc1 (stereo not given)	inactive
CCN1CCCC(OC(=O)C(c2ccccc2)c2ccccc2)C1 (stereo not given)	inactive
OCc1ccccn1	11.9 µM (active)
OCCN1C[C@H](O)[C@@H](O)[C@H](O)[C@H]1CO	inactive
Cc1onc(-c2ccccc2)c1-c1ccc(S(N)(=O)=O)cc1	inactive
CC(C)=CCC/C(C)=C/C(=O)O	inactive
NC(N)=NS(=O)(=O)c1ccc(N)cc1	inactive
Cc1cc(C)c(NC(=O)CN(CC(=O)O)CC(=O)O)c(C)c1Br	inactive
CCC(C)(C)C1CCC(OC)CC1 (stereo not given)	inactive
CCC(C)OC(=O)N1CCCCC1CCO (stereo not given)	inactive

Compound	Potency
COc1ccc(NC(C)=O)cc1	inactive
CCCCCOC(=O)Nc1nc(=O)n([C@@H]2O[C@H](C)[C@@H](O)[C@H]2O)cc1F	inactive
C[C@H](O)C(=O)Nc1c(I)c(C(=O)NC(CO)CO)c(I)c(C(=O)NC(CO)CO)c1I	inactive
CN(C)N=Nc1ccccc1	inactive
Cn1ccc2cc3c(cc21)CCN3C(=O)Nc1cccnc1	inactive
C=CC(=O)N1CCOCC1	inactive
CCCCCC[C@@H](CCC)C(=O)O	inactive
CCO[Si](C)(OCC)OCC	inactive
C=CCSCC1Nc2cc(Cl)c(S(N)(=O)=O)cc2S(=O)(=O)N1 (stereo not given)	inactive
OC/C=C/c1ccccc1	inactive
C=C(C)[C@@H]1CCC2=CC(=O)C[C@@H](C)[C@]2(C)C1	inactive
O=C(O)c1ccc[n+]([O-])c1	inactive
CCC(=O)/C=C/c1ccc(OC)cc1	inactive
OCC(O)[C@@H](O)[C@H](O)[C@H](O)CO[C@H]1O[C@H](CO)[C@@H](O)[C@H](O)[C@H]1O (stereo not given in full)	inactive
O=C(O)CCNC(=O)c1ccc(N=Nc2ccc(O)c(C(=O)O)c2)cc1	inactive
CCCC=O	inactive
CC(C=O)Cc1ccc(C(C)C)cc1 (stereo not given)	inactive
Nc1cc(C(Cl)=C(Cl)Cl)c(S(N)(=O)=O)cc1S(N)(=O)=O	inactive
CC(C)COC(=O)C(C)C	inactive
O=C(O)C1CCC1	inactive
